Bioassay records (PubChem)
ALOX12 inh – Primary qHTS assay for inhibitors of human arachidonate 12S-lipoxygenase (ALOX12): Round 2; 580,000 tested, 1.1% active; purified 12hLO, xylenol orange hydroperoxide absorbance; Potency, µM (titrated, usually from 108 µM), without a hit: at the highest dose activity change, negative = inhibition, most hits filed as inhibitors; AID 1671190, 2021; further: on the % scale 0 is the no-effect control and ±100 the full control effect
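Hydroperoxide product was detected by ferrous iron/xylenol orange as the 573 to 405 nm absorbance ratio. Arachidonic acid at 40 uM (final) was turned over for 30 min at room temperature by 150 nM human 12hLO, pH 7.0 Hepes buffer, after 15 min compound preincubation.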
Glioma ERSR ind – qHTS for Inducers of the Endoplasmic Reticulum Stress Response (ERSR) in Human Glioma: qHTS | U87-MG GRP78 promoter luciferase reporter, 16 h | Potency, µM, for inactives: at the highest dose activation, usual class: activators | 420,000 tested, 0.02% active | AID 602332, 2012; further: series mostly up to about 76 µM; % of control where 0% means no effect; nearly all actives have a fitted effect of over 35% in size
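Stably transfected U87-MG human glioma cells carrying a GRP78-based luminescent sensor were seeded at 1000 cells/well, pin-dosed with compounds and incubated 16 h. Luciferase reagent was then added, and end-point luminescence was read after 10 min at room temperature.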
VDR inhibitor – Inhibitors of the vitamin D receptor (VDR): qHTS; VDR-SRC2-3 peptide fluorescence polarization, 2 h; AID 504847, 2011; Potency, µM, for inactives: max response, negative = inhibition, actives largely listed as inhibitors; 400,000 tested, 0.93% active; further: on the % scale 0 is the no-effect control and ±100 the full control effect
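Signal is fluorescence polarization, reporting how far test compounds block the interaction of VDR with the SRC2-3 coregulator peptide after a 2 h room-temperature incubation.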
Sfp PPTase inh – qHTS Assay for Inhibitors of Bacillus subtilis Sfp phosphopantetheinyl transferase (PPTase); 4'-phosphopantetheinyl transferase ffp (Bacillus subtilis), Q9F4F7; Biochemical Sfp PPTase activity, qHTS; Potency, µM, for the others: largest response in the series, negative = inhibition, actives largely listed as inhibitors; 310,000 tested, 3.5% active; AID 1490, 2009;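 further: the enzyme is Sfp with the accession as filed and its product quenches rhodamine fluorescence; 0% = enzyme reaction without inhibitor and -100% = no enzyme wells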
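With Hepes-Na pH 7.6 buffer containing 10 mM MgCl2, Sfp (15 nM) modified BHQ-2-YbbR (12.5 uM) using rhodamine-CoA (5 uM). Two reads 30 minutes apart at 525/598 nm yielded each well's rate.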
G9a inh – qHTS Assay for Inhibitors of Histone Lysine Methyltransferase G9a; G9a H3K9 monomethylation, AlphaScreen, 2 h; Potency, µM (series often up to 102 µM), inactives show top-dose activity, negative = inhibition, hits mostly inhibitors; 350,000 tested, 8.8% active; further: on the % scale 0 is the no-effect control and ±100 the full control effect; nearly all actives have a fitted effect of over 75% in size
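G9a (20 nM) was preincubated 15 min with compound, then reacted 2 h at room temperature with 500 nM biotin-H3K9 peptide and 20 µM SAM. Monomethyl-H3K9 detected by AlphaScreen using anti-H3K9me1 antibody.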
* marks the source's active call; other numbers are inactive results; u = inconclusive; x = no result given; ! = repeats disagree; [ ] = another dose, or the depositor's remark. This is one part of a sample in which hits are shown more often than they occur. The call rests on the fitted dose curve; in most records, active means well fitted curve in the direction sought with a large enough effect; inconclusive means small, poorly fitted or top-dose-only effect, or another doubt; inactive means no such curve, though single readings can be large; an effect the other way counts as inactive or inconclusive. Potency means the concentration at half of the fitted maximal effect.

SMILES	ALOX12 inh	Glioma ERSR ind	VDR inhibitor	Sfp PPTase inh	G9a inh
O=C(O)c1ccc(NC(NC(=O)c2ccco2)C(=O)c2ccccc2)cc1 (stereo not drawn)	-15%	x	x	x	x
CCOc1ccccc1NC(=O)c1nc(-c2ccc(OC)cc2)n(-c2ccccc2)n1	15%	x	x	x	x
CN(C)c1ccc(NC(=O)N2CCOCC2)cc1	0%	7%	14µM*	40µM*	4µM*
O=C(/C=C/c1cccc(Cl)c1)c1ccc(OC(F)F)cc1OC(F)F	-27%	x	x	x	x
COc1ccc(C(=O)CN2CCN(S(=O)(=O)c3cccc([N+](=O)[O-])c3)CC2)cc1OC	-10%	-4%	-5%	35µM*	8.9µM*
Cc1ccc2nc(CCc3ccc(N)cc3)[nH]c2c1	0%	1%	-3%	5%	35µM*
CCC1(CC)Cc2ccccc2C(CC(=O)N2CCOCC2)=N1	u	0%	-21%	-14%	40µM*
N=c1nc(N)c(N)c(N)n1O	4%	x	x	x	x
Cc1cccc(N2CCN(C(=O)c3ccc4c(c3)c(C)c(C)n4C)CC2C)c1 (stereo not drawn)	-11%	-3%	-9%	-17%	45µM*
CN(CCOc1ccccc1)Cc1ccccc1	x	-3%	x	x	x
COc1ccc(NC(=O)c2cc(=O)c3ccccc3o2)cc1Cl	-8%	-4%	-11%	4%	56µM*
CCN(c1ccccc1)S(=O)(=O)c1ccc(C(=O)N(CCCN(C)C)c2nc3cc4c(cc3s2)OCO4)cc1	u	-6%	-17%	u	40µM*
Cc1ccc2c(N3CCC(CO)(CN4CCCC4)CC3)ccnc2c1C	25%	x	x	x	x
Cn1c(=O)c2[nH]c(Nc3ccccc3)nc2n(C)c1=O	-21%	-2%	9%	u	5%[59 µM]
Nc1nc(SCC(=O)c2cccc([N+](=O)[O-])c2)n[nH]1	-14%	4%	u	u	2.5µM*
CCC(C)C1NC(=O)C(Cc2ccc(O)cc2)NC(=O)C(N)CSSCC(C(=O)N2CCCC2C(=O)NC(CC(C)C)C(=O)NCC(N)=O)NC(=O)C(CC(N)=O)NC(=O)C(CCC(N)=O)NC1=O (stereo not drawn)	x	-3%	13µM*!	-4%	-38%[2.33 µM]
N=C(N)c1ccc(COC2CCCCC2)cc1	-10%	x	x	x	x
NC(=O)c1ccccc1NC(=S)NC(=O)CCc1ccccc1	u	-5%	u	28µM*	4.5µM*
CC(=O)N1CCN(C(=O)C(Cc2ccccc2)NC(=O)c2ccccc2)CC1 (stereo not drawn)	356%	-4%	-9%	x	12%[12.7 µM]
CCCCCC(=O)Nc1c(-c2cccs2)c(=O)c2ccccc2n1C	23%	-3%	-8%	-1%	7%
O=C(c1ccncc1)N1CCN(C2CCCCC2)CC1	u	-7%	0%	-4%	16µM*
COc1cccc(C2NC(=S)N(Cc3ccc(F)cc3)C(C)=C2C(C)=O)c1 (stereo not drawn)	45µM*	x	x	x	x
Cc1cc(C(=O)COC(=O)/C=C/c2cccc(F)c2)c(C)n1C	-10%	-1%	-15%	-3%	u
CCC(C)NCCCCOc1ccc(Br)cc1 (stereo not drawn)	-10%	-1%	-9%	-13%	8.9µM*
O=C(Cc1ccc(Br)cc1)Nc1ccccc1N1CCCC1	-3%	-7%	-8%	10%	50µM*
COc1ccc(NC(=O)C/C(C)=N/NC(=O)c2cnccn2)cc1	1%	4%	18%	-20%	7.1µM*
O=C(CCN1CCN(c2ccccn2)CC1)Nc1ccc(F)cc1	79%	2%	11%	6%	11%
C=CCn1c(SCc2nc3ccccc3nc2C)nnc1-c1ccoc1C	32µM*	-4%	u	-1%	u
Cc1ccc(S(=O)(=O)NCCc2ccc(S(N)(=O)=O)cc2)c(C)c1	9%	x	x	x	x
CC(=O)c1ccc(OCCCC(=O)Nc2cc(S(=O)(=O)N3CCCCC3)ccc2C)cc1	-27%	-1%	21%	x	35µM*
